Shown are actives, neighbours in structure and some others; about 18% of the full set was active somewhere.
TDP1 cell CPT – DT40-hTDP1 cell growth loss with CPT; 12% of 420,000 active; chicken DT40 Tdp1-/-;hTDP1 cells + 20 nM CPT, ATP luminescence, 48 h; Potency, µM (series often up to 46.2 µM), without a hit: at the highest dose activity change, negative = growth inhibition, most hits filed as inhibitors; further: nearly all actives have a fitted effect of over 55% in size
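Cell growth measured by CellTiter-Glo luminescence after a minimum 48 h, 37 C compound exposure with 20 nM CPT in Tdp1-knockout DT40 cells stably expressing hTDP1, seeded 400/well; qHTS titration format.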
VDR inh – inhibitors of human vitamin D receptor; VDR-SRC2-3 peptide fluorescence polarization, 2 h; 0.93% of 400,000 active; P11473; AID 504847; Potency, µM, for the others: max response, negative = inhibition, most hits filed as inhibitors
Target sequence (P11473 whole entry, looked up): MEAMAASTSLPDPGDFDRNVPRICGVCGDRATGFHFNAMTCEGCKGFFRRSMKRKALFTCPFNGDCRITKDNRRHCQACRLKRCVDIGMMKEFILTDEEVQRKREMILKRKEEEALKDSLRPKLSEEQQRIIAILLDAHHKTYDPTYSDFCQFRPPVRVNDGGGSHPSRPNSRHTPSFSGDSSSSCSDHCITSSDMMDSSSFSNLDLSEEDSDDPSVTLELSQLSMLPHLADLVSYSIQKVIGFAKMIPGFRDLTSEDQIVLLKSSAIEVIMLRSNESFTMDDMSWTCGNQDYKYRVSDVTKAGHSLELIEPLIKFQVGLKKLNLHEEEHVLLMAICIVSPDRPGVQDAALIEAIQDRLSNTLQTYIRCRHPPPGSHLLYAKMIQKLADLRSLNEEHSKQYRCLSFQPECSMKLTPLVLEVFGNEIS
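FP read-out; VDR + SRC2-3 coactivator peptide; 23 nl compound by pintool; 2 h RT incubation; reagents held at 4 deg C, protected from light.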
KAT2A inh – inhibitors of human GCN5L2 histone acetyltransferase. Q92830. GCN5L2 HAT assay, ThioGlo1 CoA-SH fluorescence. Potency, µM (series often up to 58.9 µM), without a hit: at the highest dose activity change, negative = inhibition, most hits filed as inhibitors. 0.21% of 390,000 active. AID 504327
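ThioGlo1-coupled HAT assay: 20nM GCN5L2, 70uM acetyl-CoA, 75uM H3(1-25) peptide, pH 7.5. Fluorescence read at 340/540nm at start and after 20 min at room temperature.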
PLK1 PBD inh – PLK1 (human) polo-box domain binding inhibition; Potency, µM, for the others: max response, negative = inhibition, actives largely listed as inhibitors; P53350; Plk1 PBD binding of FITC phosphopeptide, fluorescence polarization; AID 720504; 2.8% of 360,000 active; further: series mostly up to about 57 µM; nearly all actives have a fitted effect of over 65% in size
TDP1 cell noCPT – qHTS for Inhibitors of human tyrosyl-DNA phosphodiesterase 1 (TDP1): qHTS in cells in absence of CPT; 15% of 420,000 active; AID 686978, 2013; Potency, µM (top dose mostly 46.2 µM), for inactives: at the highest dose activity change, negative = growth inhibition, hits mostly inhibitors; DT40 Tdp1-/- hTDP1 cells, no CPT, ATP luminescence, 48 h; further: nearly all actives have a fitted effect of over 55% in size
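No-CPT arm: Tdp1-/-;hTDP1 DT40 cells (400/well) plus compounds, incubated ≥48 hr at 37 °C. Readout CellTiter-Glo luminescence.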
TDP1 block – TDP1 (human) enzyme inhibition. Potency, µM (titrated, usually from 130 µM), for the others: at the top dose activity change, negative = inhibition, most hits filed as inhibitors. 0.28% of 350,000 active. Q9NUW8. AID 485290. recombinant TDP1, AlphaScreen DNA substrate cleavage; further: nearly all actives have a fitted effect of over 40% in size
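Tdp1 1 nM final; 15 min RT w/ cpd; substrate 15 nM, 5 min; beads 10 ug/ml, 10 min; AlphaScreen read. Neg ctrl: no enzyme.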
* = called active by the depositor; [ ] = dose if it differs, or a comment. The call rests on the fitted dose curve; in most records, active means well fitted curve in the direction sought with a large enough effect; inconclusive means small, poorly fitted or top-dose-only effect, or another doubt; inactive means no such curve, though single readings can be large; an effect the other way counts as inactive or inconclusive. On the % scale 0 is the no-effect control and ±100 the full control effect; potency means the concentration at half of the fitted maximal effect.

`COc1cccc(CNC(=O)C2CCCN(c3nc4ccccc4n4cccc34)C2)c1` (centres undefined) gave TDP1 cell CPT inconclusive, VDR inh 8%, KAT2A inh -2%, TDP1 cell noCPT 15µM* and TDP1 block 1%.
For Cc1nn(CCCC(=O)NCCc2ccc(Cl)cc2)c(=O)c2c1sc1ccccc12 the results were TDP1 cell CPT inconclusive, VDR inh 11%, KAT2A inh -11%, TDP1 cell noCPT inconclusive and TDP1 block 6%.
For CCN(CC)c1cc2c(cc1F)c(=O)c(S(=O)(=O)c1ccccc1)cn2Cc1ccccc1 the results were TDP1 cell CPT 15µM*, VDR inh 6%, KAT2A inh -8%, TDP1 cell noCPT 16µM* and TDP1 block 5%.
Screening COc1ccc(C)cc1N(CC(=O)NCCN1CCOCC1)S(=O)(=O)c1ccccc1 returned TDP1 cell CPT 0%, VDR inh -14%, KAT2A inh 0%, PLK1 PBD inh -6% and TDP1 cell noCPT -5%.
For Cc1ccc([C@H]2C(C(=O)O)=CC[C@@H](c3cccc(Cl)c3)N2S(=O)(=O)c2ccc(C)cc2)cc1 the results were TDP1 cell CPT -13%, VDR inh -16%, PLK1 PBD inh inconclusive and TDP1 cell noCPT -22%.
COc1ccc([C@@H]2CC=C(C(=O)O)[C@H](c3ccc(Cl)cc3)N2S(=O)(=O)c2ccc(C)cc2)cc1OC was read as TDP1 cell CPT 0%, VDR inh -6%, KAT2A inh -11%, PLK1 PBD inh -11%, TDP1 cell noCPT -8% and TDP1 block 3%.
O=C(Nc1ccc2nc(SCC(=O)N3CCc4ccccc43)sc2c1)c1ccccc1 was read as TDP1 cell CPT 5.8µM*, VDR inh 6%, KAT2A inh -9%, TDP1 cell noCPT 2.3µM* and TDP1 block 5%.
Screening CCCN1C(=O)CN(C2CCCCC2)C(=O)C1c1ccc(OC)c(OC)c1 (centres undefined) returned TDP1 cell CPT -19%, VDR inh 2%, KAT2A inh 3%, TDP1 cell noCPT -15% and TDP1 block 10%.
C[C@H]1COc2cccc(N3CCC[C@H]3CO)c2S(=O)(=O)N1 was read as TDP1 cell CPT -2%, PLK1 PBD inh 5% and TDP1 cell noCPT -13%.
For CC1CCN(CC(=O)Nc2ccc(S(=O)(=O)N3C(C)CCCC3C)cc2)CC1 (centres undefined) the results were TDP1 cell CPT inconclusive, VDR inh 0%, KAT2A inh inconclusive, PLK1 PBD inh -1% and TDP1 cell noCPT 15µM*.
`Cc1cccc(CSc2ncc(Cl)c(C(=O)Nc3sc4c(c3C#N)CCCC4)n2)c1` gave TDP1 cell CPT 23µM*, VDR inh 7%, KAT2A inh -7%, TDP1 cell noCPT 5.8µM* and TDP1 block 2%.
NS(=O)(=O)c1ccc(CCNS(=O)(=O)c2ccccc2)cc1 was read as TDP1 cell CPT -4%, VDR inh 6%, KAT2A inh -12%, PLK1 PBD inh -5%, TDP1 cell noCPT -11% and TDP1 block 3%.
Screening COCCN(C(=O)c1ccc(N(C)S(=O)(=O)c2ccc(C)cc2)cc1)c1c(N)n(CC(C)C)c(=O)[nH]c1=O returned TDP1 cell CPT -6%, VDR inh 12%, PLK1 PBD inh -7% and TDP1 cell noCPT 12%.
CCC(C)NC(=O)c1ccc2nc(-c3ccc(OC)c(OC)c3)c(-c3ccc(OC)c(OC)c3)nc2c1 (centres undefined) was read as TDP1 cell CPT 15µM*, VDR inh 9%, KAT2A inh -1%, PLK1 PBD inh -8% and TDP1 cell noCPT inconclusive.
For Cn1ncc2c(O/N=C(\N)c3ccc(C(C)(C)C)cc3)ncnc21 the results were TDP1 cell CPT 2.6µM*, VDR inh -20%, KAT2A inh 2%, PLK1 PBD inh 6%, TDP1 cell noCPT 2.9µM* and TDP1 block 5%.
Screening Cc1ccc(OC(=S)Nc2ccccc2)c(C)c1 returned TDP1 cell CPT inconclusive, VDR inh -16%, KAT2A inh -7%, PLK1 PBD inh -10%, TDP1 cell noCPT 16µM* and TDP1 block -2%.
`CCCCOc1ccc(C(=O)CCN2CCCCC2)cc1` gave TDP1 cell CPT 8.2µM*, VDR inh 4.5µM*, KAT2A inh 2%, PLK1 PBD inh inconclusive, TDP1 cell noCPT 6.5µM* and TDP1 block 5%.
`CCc1ccc(S(=O)(=O)Nc2cc3c(cc2N2CCOCC2)n(C)c(=O)c(=O)n3C)cc1` gave TDP1 cell CPT inconclusive, VDR inh -8%, KAT2A inh -3%, PLK1 PBD inh -14%, TDP1 cell noCPT inconclusive and TDP1 block 3%.
Screening CN(C(=O)c1ccc(NC(=O)Cc2ccc(NC(=O)C3CCN(C(=O)C4CCCCC4)CC3)cc2)cc1)C1CCCC1 returned TDP1 cell CPT inconclusive, VDR inh -1%, PLK1 PBD inh -2% and TDP1 cell noCPT 21µM*.
For CC(C)CCCN1C(N(C)C)=NC[C@@H]1Cc1ccccc1 the results were TDP1 cell CPT 21µM*, VDR inh -7%, KAT2A inh -3%, PLK1 PBD inh 4%, TDP1 cell noCPT 21µM* and TDP1 block -4%.
Screening Cc1ccc(N(Cc2ccccc2)C(=O)c2ccc(C)c(S(=O)(=O)N3CCOCC3)c2)cc1 returned TDP1 cell CPT inconclusive, VDR inh -6%, KAT2A inh -10%, PLK1 PBD inh -6%, TDP1 cell noCPT inconclusive and TDP1 block 2%.
Screening COc1ccc2[nH]c(=O)c(-c3noc(-c4ccccc4)n3)cc2c1 returned TDP1 cell CPT 21µM*, VDR inh -1%, KAT2A inh -57%, PLK1 PBD inh -8%, TDP1 cell noCPT 18µM* and TDP1 block -5%.
For Cc1ccc(NC(=O)CSc2nnc(-c3ccccn3)n2N)c(Br)c1 the results were TDP1 cell CPT -1%, VDR inh 9%, KAT2A inh 3%, PLK1 PBD inh -13%, TDP1 cell noCPT -8% and TDP1 block 7%.
For Cc1ccccc1C(=O)Nc1cccc(OCc2cc(=O)n3cccc(C)c3n2)c1 the results were TDP1 cell CPT inconclusive, VDR inh 1%, KAT2A inh -1%, TDP1 cell noCPT inconclusive and TDP1 block 0%.
Cc1c(Cl)cccc1N=Cc1ccc([N+](=O)[O-])s1 was read as TDP1 cell CPT inconclusive, VDR inh 0%, KAT2A inh 3%, PLK1 PBD inh -5%, TDP1 cell noCPT inconclusive and TDP1 block 2%.
Screening COc1cc(-c2cc(C(=O)Nc3cccc(S(=O)(=O)N(C)C)c3)c3ccccc3n2)cc(OC)c1OC returned TDP1 cell CPT -2%, VDR inh -11%, KAT2A inh -19%, PLK1 PBD inh -4% and TDP1 cell noCPT -24%.
`CCCC(C)c1nnc(NC(=O)C2CC(=O)N(CCc3ccc(F)cc3)C2)s1` (centres undefined) gave TDP1 cell CPT inconclusive, VDR inh inconclusive, KAT2A inh -8%, PLK1 PBD inh 6µM*, TDP1 cell noCPT inconclusive and TDP1 block 1%.

Assay outcomes: PubChem BioAssay, National Center for Advancing Translational Sciences (NCATS)
